Reference: the supplement of paper PMC10732440
± gives the standard deviation of the averaged measurements.

These compounds were tested on Caenorhabditis elegans N2 infected with Nematocida parisii ERTm1 (assay: progeny production relative to DMSO uninfected control; higher = more progeny despite microsporidia infection (inhibition of infection with low host toxicity)). Conditions: infection time 6 days; 40 µM.
Experimental: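 Bleach-synchronised C. elegans N2 L1 larvae (100 per well) were grown in 96-well plates in K-medium with 5x E. coli OP50 and 15,000 N. parisii spores/uL, plus Pandemic Response Box compound at 100 uM or 40 uM (1% DMSO), for 6 days at 21 C with shaking. Worms were stained with Rose Bengal, scanned on a flatbed scanner and counted with WorMachine. Progeny production is given as % of the DMSO uninfected control (triplicate wells), so higher values mean the compound restores progeny despite infection.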

Compound | progeny production
COc1c(F)c(F)cc2c(=O)c(C(=O)O)cn(C3CC3)c12 | 6.01 ± 4.3%
Cc1nc(N(C)C(=O)Cc2ccc(-c3ccccn3)cc2)sc1S(N)(=O)=O | 3.86 ± 0.4%
CC(=O)NC[C@H]1CN(c2ccc(N3CCSCC3)c(F)c2)C(=O)O1 | 6.06 ± 3.1%
CC(=O)N[C@H](C)C(=O)N[C@H](Cc1ccccc1)C(=O)O | 9.08 ± 7.2%
O=C(Nc1nnc(-c2ccc(Cl)cc2)o1)c1ccc(F)cc1 | 9.22 ± 7.4%
CCCCCCCc1[nH]c2ccccc2c(=O)c1O | 7.38 ± 1.2%
COc1nc2ccc(Br)cc2cc1[C@@H](c1ccccc1)[C@@](O)(CCN(C)C)c1cccc2ccccc12 | 7.24 ± 3.5%
COc1ccc2cc3[n+](cc2c1OCCN(CCn1cncn1)Cc1ccc(F)cc1F)CCc1cc2c(cc1-3)OCO2 | 5.91 ± 1.2%
Cc1ccccc1NC(=O)Nc1cccc([N+](=O)[O-])c1 | 4.55 ± 2.1%
CCOC(=O)N[C@@H]1CC[C@@H]2[C@@H](C1)C[C@H]1C(=O)O[C@H](C)[C@H]1[C@H]2/C=C/c1ccc(-c2cccc(F)c2)cn1 | 4.47 ± 3.1%
OC(Cn1cncn1)(Cn1cncn1)c1ccc(F)cc1F | 3.82 ± 1.7%
O=C(c1nc2c(C(F)(F)F)cc(C3CC3)cn2c1Cl)N1CCN([C@H]2CC[C@H](O)CC2)C(=O)C1 | 3.88 ± 1.4%
COc1cc(NCc2ccc3nc(N)nc(N)c3c2C)cc(OC)c1OC | 2.11 ± 0.79%
CSC[C@H]1CN(Cc2c[nH]c3c(N)ncnc23)C[C@@H]1O | 8.02 ± 2.9%
c1cnc(NCc2ccc(CNc3ncccn3)cc2)nc1 | 3.1 ± 0.72%
O=C(NCCN1CCCCC1)c1cccc(C(F)(F)F)c1 | 5.09 ± 1.5%
O=c1[nH]cnc2c1ncn2[C@H]1CC[C@@H](CO)O1 | 6.61 ± 0.81%
Cc1nc2ccc(Oc3ccccc3)cc2c2c1CCN2CCc1ccccc1 | 4.79 ± 0.99%
O=c1cc(Nc2ccc3ccccc3c2)[nH]c(=O)[nH]1 | 7.88 ± 1.4%
CC[N+]1(C/C2=C/CCCCCC2)CCC(NC(=O)C2c3cc(Cl)ccc3Oc3ccc(Cl)cc32)CC1 (stereo unspecified) | 3.01 ± 1.9%
C(=C\c1nc2ccccc2[nH]1)/c1ccc2c(c1)OCO2 | 7.35 ± 5.9%

Same assay, conditions: infection time 6 days; 100 µM

Compound | progeny production
COc1c(F)c(F)cc2c(=O)c(C(=O)O)cn(C3CC3)c12 | 12.9 ± 4.6%
Cc1nc(N(C)C(=O)Cc2ccc(-c3ccccn3)cc2)sc1S(N)(=O)=O | 12.9 ± 8.8%
CC(=O)NC[C@H]1CN(c2ccc(N3CCSCC3)c(F)c2)C(=O)O1 | 10.4 ± 6.2%
CC(=O)N[C@H](C)C(=O)N[C@H](Cc1ccccc1)C(=O)O | 10 ± 3.2%
O=C(Nc1nnc(-c2ccc(Cl)cc2)o1)c1ccc(F)cc1 | 12.6 ± 4.1%
CCCCCCCc1[nH]c2ccccc2c(=O)c1O | 21.2 ± 19%
COc1nc2ccc(Br)cc2cc1[C@@H](c1ccccc1)[C@@](O)(CCN(C)C)c1cccc2ccccc12 | 14.3 ± 4.9%
COc1ccc2cc3[n+](cc2c1OCCN(CCn1cncn1)Cc1ccc(F)cc1F)CCc1cc2c(cc1-3)OCO2 | 17.3 ± 14%
Cc1ccccc1NC(=O)Nc1cccc([N+](=O)[O-])c1 | 13.8 ± 4.8%
CCOC(=O)N[C@@H]1CC[C@@H]2[C@@H](C1)C[C@H]1C(=O)O[C@H](C)[C@H]1[C@H]2/C=C/c1ccc(-c2cccc(F)c2)cn1 | 9.38 ± 3.8%
OC(Cn1cncn1)(Cn1cncn1)c1ccc(F)cc1F | 22 ± 18%
O=C(c1nc2c(C(F)(F)F)cc(C3CC3)cn2c1Cl)N1CCN([C@H]2CC[C@H](O)CC2)C(=O)C1 | 14.2 ± 1.2%
CSC[C@H]1CN(Cc2c[nH]c3c(N)ncnc23)C[C@@H]1O | 15.3 ± 10%
c1cnc(NCc2ccc(CNc3ncccn3)cc2)nc1 | 9.59 ± 5.8%
O=C(NCCN1CCCCC1)c1cccc(C(F)(F)F)c1 | 18.2 ± 16%
O=c1[nH]cnc2c1ncn2[C@H]1CC[C@@H](CO)O1 | 9.85 ± 7.2%
Cc1nc2ccc(Oc3ccccc3)cc2c2c1CCN2CCc1ccccc1 | 11.3 ± 9.1%
O=c1cc(Nc2ccc3ccccc3c2)[nH]c(=O)[nH]1 | 8.48 ± 9.1%
CC[N+]1(C/C2=C/CCCCCC2)CCC(NC(=O)C2c3cc(Cl)ccc3Oc3ccc(Cl)cc32)CC1 (stereo unspecified) | 2.8 ± 2.2%
C(=C\c1nc2ccccc2[nH]1)/c1ccc2c(c1)OCO2 | 16.6 ± 18%
